Inhibition data for 28 compounds are collected here from ChEMBL document CHEMBL1157539, “Thousands of chemical starting points for antimalarial lead identification” (Nature, 2010).

What all share (format): functional
For test [1], the system named is Plasmodium falciparum. Put plainly: GSK_TCMDC: Inhibition of Plasmodium falciparum 3D7 in whole red blood cells, using parasite LDH activity as an index of growth. Test compounds present at 2uM.
For test [2], the system named is Plasmodium falciparum. The test is described as follows: GSK_TCMDC: Inhibition of Plasmodium falciparum Dd2 in whole red blood cells, using parasite LDH activity as an index of growth. Test compounds present at 2uM.
A further test concerns HepG2. The test is described as follows: GSK_TCMDC: Percent inhibition of human HepG2 cell line. Test compounds present at 10uM.

`OC(CNc1ccnc(Nc2cccc(Cl)c2)n1)c1ccccc1C(F)(F)F` (centres undefined): the values for the Inhibition in the test with Plasmodium falciparum [1], with Plasmodium falciparum [2] and in the test on HepG2 were 95%, 36% and 40%, respectively.
For `COc1cccc2cc(C(=O)N[C@@H](CC(C)C)C(=O)Nc3cc(F)ccc3Br)oc12`, in that order: 87%, 45% and 7%.
Taken in the same sequence, the figures for `Cc1nc2nc(N)nc(N)c2c(C)c1Cc1ccccc1Br.Cl` were 92%, 2% and 65%.
Consider `O=C(O)C(F)(F)F.c1ccc(CN2CCC(NCc3ccccc3-c3ccc(CNCc4ccc5c(c4)OCO5)cc3)CC2)cc1`, for which the figures for the Inhibition in the test with Plasmodium falciparum [1], in the test with Plasmodium falciparum [2] and with HepG2 were 100%, 49% and 26%, respectively.
Taken in the same sequence, the figures for `COc1ccc(CNC2CCN(C)CC2)cc1-c1ccc(OC)c(S(=O)(=O)NCc2ccccc2)c1.O=C(O)C(F)(F)F` were 99%, 95% and 10%.
Taken in the same sequence, the figures for `O=C(Nc1ccc(OC2CCN(Cc3ccc(F)cc3)C2)c(Cl)c1)c1ccccc1.O=C(O)C(F)(F)F` (centres undefined) were 91%, 86% and 11%.
For the compound `CCN(CC)CCN(Cc1ccc(-c2ccc(C(F)(F)F)cc2)cc1)C(=O)Cn1cc(Cc2cnn(C)c2)c(=O)n2nc(-c3ccccc3)cc12.O=C(O)C(O)C(O)C(=O)O`, the Inhibition (in general, the share of the control response that was lost under treatment) was determined as 100% with Plasmodium falciparum [1], 74% in the test with Plasmodium falciparum [2] and 18% in the test with HepG2.
Taken in the same sequence, the figures for `CC(CNC(=O)c1cc2c(Cl)cc(Cl)cc2[nH]1)CNc1cc(=O)c2ccccc2[nH]1.O=C(O)C(F)(F)F` (centres undefined) were 97%, 11% and 11%.
Taken in the same sequence, the figures for `COc1ccc(C(=O)NC2CCN(c3ccnc4cc(Cl)ccc34)C2)cc1.O=C(O)C(F)(F)F` (centres undefined) were 100%, 100% and 31%.
Regarding `COc1ccc(NC(=O)c2ccc(-c3nc(-c4ccc(Cl)cc4)cs3)cc2)cc1N1CCN(C)CC1`, the Inhibition in the test on Plasmodium falciparum [1] was found to be 91%; in the test with Plasmodium falciparum [2], 34%; with HepG2 it was 30%.
For `OC(CNC1CCCCC1)Cn1c2ccc(I)cc2c2cc(I)ccc21` (centres undefined), in that order: 100%, 93% and 10%.
For `CC(C)COc1ccc(Cl)cc1Cc1nc(-c2nc3ccc(N4CCN(C)CC4)nc3[nH]2)cs1.Cl`, in that order: 99%, 27% and 29%.
For `CN(Cc1ccccc1)C1CCN(c2cc(NC(=O)c3cccc(F)c3)ccn2)CC1.O=C(O)C(F)(F)F`, in that order: 93%, 3% and 2%.
As to `Cc1cccc2nc(-c3ccc(-c4ccc(NC(=O)Nc5ccc(F)c(F)c5F)cc4)cc3)[nH]c12`, the Inhibition with Plasmodium falciparum [1] is recorded as 100%; in the test with Plasmodium falciparum [2], 97%; with HepG2, 51%.
For `Br.CC1(C)NC(N)=NC(=N)N1OCCCOc1ccccc1N`, in that order: 93%, 95% and 70%.
For `Nc1ncc(-c2ccc3ncccc3c2)c(N)n1.O=C(O)C(F)(F)F`, in that order: 97%, 0% and 55%.
Consider `CN(C)CCCOc1cccc(NC(=O)Nc2ccc(-c3ccccc3)cc2)c1.O=C(O)C(F)(F)F`, for which the Inhibition is 91% in the test on Plasmodium falciparum [1], 14% in the test with Plasmodium falciparum [2] and 9% in the test with HepG2.
Taken in the same sequence, the figures for `O=C(/C=C/c1ccc([N+](=O)[O-])cc1)N1CCC(NS(=O)(=O)c2ccc(F)cc2)CC1` were 96%, 0% and 0%.
For `CC(C)(C)c1nn(-c2ccccc2)c2[nH]c(=O)c(CNC3CCCCC3)cc12`, in that order: 83%, 76% and 6%.
With `CC(=O)Nc1ccc(C(=O)N2CCN(c3ccnc4cc(Cl)ccc34)CC2)cc1.O=C(O)C(F)(F)F`, the Inhibition with Plasmodium falciparum [1] is 93%; in the test with Plasmodium falciparum [2], 43%; in the test on HepG2, 2%.
For `Oc1ccc(Nc2ccnc3cc(Cl)ccc23)cc1`, the Inhibition in the test on Plasmodium falciparum [1] came to 100%; in the test with Plasmodium falciparum [2] it was 97%; in the test with HepG2, 0%.
Taken in the same sequence, the figures for `C=C(C)C1CC=C(CN2CCC(N3CCc4cc(NC(=O)c5cc(C)on5)ccc43)C2)CC1` (centres undefined) were 90%, 95% and 26%.
For `CCCCCCCCc1c(C)nc(C)c(C#N)c1O`, in that order: 97%, 96% and 0%.
Regarding `CN(Cc1ccccc1)C1CCCN(c2cc(NC(=O)c3cccs3)ccn2)C1.O=C(O)C(F)(F)F` (centres undefined), the Inhibition is given as 88% with Plasmodium falciparum [1], 90% with Plasmodium falciparum [2] and 2% with HepG2.
In the case of `COc1ccc(-c2nccc(NC(=N)NCc3ccccc3)n2)cc1`, the Inhibition is listed as 83% with Plasmodium falciparum [1], 21% in the test on Plasmodium falciparum [2] and 27% in the test with HepG2.
In the case of `CCCCNc1cc(C)nc(NCc2ccccc2)n1`, the Inhibition in the test with Plasmodium falciparum [1] amounted to 97%; in the test with Plasmodium falciparum [2], 37%; in the test with HepG2, 23%.
For `Cl.O=C(NCCCCN1CCC(c2ccc3c(c2OCCO)CCCC3)CC1)c1ccc(-c2ccc(C(F)(F)F)cc2)cc1`, in that order: 98%, 38% and 100%.
Taken in the same sequence, the figures for `CO/C(=C\C=C\c1cc2cc(Cl)c(Cl)cc2[nH]1)C(=O)NC1CCN(CCNc2ccccc2)CC1` were 100%, 98% and 60%.
